High-throughput results (PubChem BioAssay)
Mtb hypoxia rep: inhibitors of hypoxia-regulated fluorescent reporter in Mycobacterium tuberculosis; M. tuberculosis hypoxia-regulated fluorescent reporter, fluorescence; fluorescence inhibition, % (test concentration not listed); 300,000 tested, 0.1% active; AID 1159583; in the data active = fluorescence inhibition mostly above about 23%, no sharp cut-off; inactive = mostly below about 17%
RN4220 kill: kills Staphylococcus aureus RN4220 | S. aureus RN4220 growth, OD600, 16 h | inhibition, % (no concentration beside the values) | 330,000 tested, 0.33% active | AID 1259311; in the data active = inhibition above about 85%;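 also: plate controls were untreated cells for no effect and reference antibiotic for full effect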
CCHF vOTU inh-1: CCHFV vOTU protease inhibition. 370,000 tested, 0.55% active. Pep-AMC fluorescence. inhibition, % at 11.5 µM. AID 651958; also: 0% = vehicle wells with enzyme and 100% = no enzyme wells
Sa ugtP lethal: kills S. aureus RN4220 lacking UgtP | 330,000 tested, 0.54% active | AID 1259309 | S. aureus RN4220 ugtP deletion, OD600 growth, 16 h | growth inhibition, % (test concentration not listed); in the data active = growth inhibition above about 68%;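 also: plate controls were untreated wells for no effect and antibiotic for full effect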
PriA SSB inh: blocks PriA binding to SSB C-terminal tail | AlphaScreen SSBct-PriA binding, biotinylated peptide | inhibition, % at 33 µM | 430,000 tested, 0.6% active; in the data active = inhibition mostly above about 37%, no sharp cut-off; inactive = mostly below about 20%;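 also: plate controls were negative control peptide for no effect and reference peptide for full effect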
CCHF vOTU inh-2: confirmation of CCHF virus vOTU protease inhibitors. shares compounds with CCHF vOTU inh-1. Recombinant CCHFV vOTU, Pep-AMC fluorescence. inhibition, % at 11.5 µM. 1,900 tested, 17% active. AID 686976
An asterisk follows results filed as active; . = not tested or not shown. Hits are enriched below; roughly 1.4% of the tested compounds scored in any of these assays. Rule as the data show it, unless noted: active = inhibition above about 30%; inactive = the rest.

SMILES | Mtb hypoxia rep | RN4220 kill | CCHF vOTU inh-1 | Sa ugtP lethal | PriA SSB inh | CCHF vOTU inh-2
COc1ccc(CCNC(=O)CSCc2ccc(Cl)cc2)cc1OC | 6 | 6 | -9 | 4 | 6 | .
COCCNC(=O)Cn1cc(C=NNC(=O)c2ccc(Oc3ccc(O)cc3)cc2)c2ccccc21 | 9 | 5 | . | 6 | 2 | .
NC(Cn1cncn1)=NNC(=O)C(=O)Nc1ccc(Cl)cc1Cl | . | . | . | . | -7 | .
CCOC(=O)c1ccc(Nc2nc(C(=O)OCC)nc3ccccc23)cc1 | 4 | 2 | 7 | -22 | -17 | .
Nc1ncc(Br)cc1S(=O)(=O)Nc1cc(C(F)(F)F)cc(C(F)(F)F)c1 | . | . | 32* | . | -4 | 13
COc1ccccc1N1CCN(CCNC(=O)C(C)C)CC1 | . | . | . | . | -12 | .
COc1ccc(NS(=O)(=O)c2ccc(O)c(NC(=O)c3ccc(S(=O)(=O)N4CCCC4)cc3)c2)cc1 | 3 | 8 | 34* | 4 | 4 | -6
On1c(-c2ccccc2)nc2ccccc21 | . | 6 | 11 | 1 | -11 | .
O=C1C=C(Nc2cccnc2)c2ccccc2C1=O | . | . | 98* | . | 37 | 96*
Nc1nnnn1N=Cc1cc(Cl)cc(Cl)c1OCc1ccc(Cl)cc1Cl | . | 0 | . | -4 | -5 | .
COc1ccccc1NC(=O)CSc1ccc(-c2ccncc2)nn1 | . | . | . | . | 18 | .
Cc1noc(CNC(=O)c2ccc(Cl)cc2Cl)n1 | . | . | . | . | -18 | .
CC(=O)c1cccc(-c2ccnc3c2CC(C(=O)Nc2cccc(C(F)(F)F)c2)O3)c1 (centres undefined) | . | . | 33* | . | . | -8
CCOC(=O)c1ccc2nc(NC(=O)c3cccc(N4C(=O)CCC4=O)c3)sc2c1 | . | . | . | . | -7 | .
CCOc1ccc(S(=O)(=O)N2CCCC(c3nnc(-c4cccs4)o3)C2)cc1 (centres undefined) | . | . | . | . | 1 | .
Cc1ccc(C)c(S(=O)(=O)Nc2ccc(O)c3ccccc23)c1 | 16 | 19 | 62* | 5 | -1 | -8
O=C(CN1C(=O)N/C(=C\c2ccccc2OCc2ccc(C(=O)O)cc2)C1=O)Nc1ccc(F)cc1 | -11 | 7 | 32* | -6 | 0 | -12
C/C(C=Nn1c(C2CCCCC2)n[nH]c1=S)=C\c1ccccc1 | 2 | 10 | . | 17 | 11 | .
CCc1ccc2c(CN3CCN(S(=O)(=O)c4cccs4)CC3)cc(=O)oc2c1 | 8 | 4 | 35* | 3 | -6 | -6
CC(C)(C)CC(C)(C)NC(=O)CSCC(=O)Nc1ccc2ccccc2c1 | -1 | -5 | 30* | -26 | 4 | 12
COc1ccc(C(=O)NCC(c2ccc3c(c2)CCN3C)N(C)C)cc1OC (centres undefined) | . | . | . | . | 10 | .
CC1(C(=O)NCc2cccc3ccccc23)CCN1Cc1ccc(OC(F)(F)F)cc1 (centres undefined) | . | . | 34* | . | . | 17
COc1cccc(-c2noc(-c3cc(-c4cccs4)[nH]n3)n2)c1OC | . | . | . | . | -23 | .
COC1=C(N)C(=O)c2nc(C)ccc2C1=O | . | . | 55* | . | 2 | 107*
COc1ccccc1C(=O)NCC(=O)NN=Cc1ccncc1 | 5 | 1 | . | -1 | -17 | .
SMILES | Mtb hypoxia rep | RN4220 kill | CCHF vOTU inh-1 | Sa ugtP lethal | PriA SSB inh | CCHF vOTU inh-2
CCCc1ccc(-c2cc(NC(=O)Cc3c(C)[nH]c4ccccc34)ccc2Nc2cccnc2)cc1 | . | . | 12 | . | . | .
COC(=O)C1=C(C)N(C)C(=NCC2CC2)NC1c1ccccc1 (centres undefined) | . | . | 32* | . | . | -15
CCOC(=O)c1ccc(N2C(=O)c3n[nH]c(-c4ccco4)c3C2c2cccc([N+](=O)[O-])c2)cc1 (centres undefined) | -9 | -10 | 36* | 47 | 7 | -1
CCCCNC(=O)C1(C)CCN1C(=O)Cc1cccc2ccccc12 (centres undefined) | . | . | 47* | . | . | -23
O=C(O)CSc1cc(NS(=O)(=O)c2ccc(Br)cc2)c2ccccc2c1O | . | . | 114* | . | 4 | 104*
COc1ccc(CNC(=O)N2CCCC(c3nnc(-c4ccc5c(c4)OCO5)o3)C2)cc1 (centres undefined) | . | . | . | . | -6 | .
O=C(CN1C(=O)/C(=C/c2ccccc2)SC1=S)NC1CCS(=O)(=O)C1 (centres undefined) | 9 | 3 | 4 | -3 | -15 | .
COc1cc2c(cc1OC)-c1c(OC)c(OC)cc3c1[C@H](C2)N(C)CC3 | . | . | 89* | . | 73* | 79*
O=S(=O)(c1ccc(F)c(Cl)c1)N1CCN(c2ccccc2F)CC1 | . | . | . | . | -19 | .
O=c1[nH]n2c(=O)c3c([nH]c2c1N=Nc1cccc(C(F)(F)F)c1)CCCC3 | 6 | 4 | 44* | -20 | 13 | 13
CN(c1ccccc1)S(=O)(=O)c1ccsc1-c1nc(-c2ccncc2)no1 | . | . | . | . | -4 | .
COc1ccc(Nc2nc(NCc3ccco3)nc(NN=Cc3ccccc3Cl)n2)cc1 | -8 | 45 | . | 14 | 20 | .
O=C(Cc1ccccc1)NCc1nnc(SCc2ccc(Br)cc2)n1-c1ccc(Br)cc1 | . | . | . | . | -16 | .
O=C1C(Cl)=C(NCc2cccnc2)C(=O)c2ccccc21 | 0 | 72 | 70* | 82 | 9 | 62*
CCOc1cccc(C=NNc2ccc(S(=O)(=O)N(CC)CC)cn2)c1O | 1 | 20 | . | 100* | -2 | .
Oc1cc(F)cc2cccnc12 | . | . | . | . | 51 | .
COc1ccc(C=c2sc3nc(-c4ccccc4)c(-c4ccccc4)n3c2=O)cc1 | -2 | 3 | . | -13 | -3 | .
CCCOc1ccccc1OCC(=O)Nc1cc(Cl)ccc1-n1cncn1 | -4 | 5 | 32* | -2 | -1 | -16
CNC(=O)CS(=O)(=O)C1CCN(S(=O)(=O)c2cccnc2)CC1 | . | . | . | . | -12 | .
CC(C)(C)OC[C@H](NC(=O)c1[nH]cnc1C(=O)Nc1ccccc1F)C(=O)OC(C)(C)C | . | . | 35* | . | . | 22
CC(=O)Nc1c([N+](=O)[O-])cc2c3c(cccc13)CC2 | . | . | 33* | . | . | -16
Cc1csc(CN2CCN(C(=O)COc3ccc(Cl)cc3Cl)CC2)n1 | . | . | . | . | -12 | .
C#CCOCCOCCOCCNc1nc(N2CCN(C(=O)C(CCC(=O)O)n3cc(C(N)Cc4ccc(O)cc4)nn3)CC2)nc(N2CCN(C(=O)C(Cc3cc4ccccc4[nH]3)n3cc(C(N)C(C)CC)nn3)CC2)n1 (centres undefined) | 1 | 0 | . | -1 | . | .
Cc1ccc(C)c(-n2c3nc(=O)[nH]c(=O)c-3cc3cc([N+](=O)[O-])ccc32)c1 | 7 | 2 | 79* | -16 | 2 | 4
COc1cc([N+](=O)[O-])ccc1NC(=S)Nc1cccc(C(=O)O)c1 | 8 | 4 | 31* | 4 | -3 | -13
Cc1cc(C)nc(OC(=O)c2c(Cl)cc(Cl)cc2Cl)n1 | -6 | -1 | -1 | -1 | -9 | .
O=C(NN=Cc1ccccc1[N+](=O)[O-])c1ccncc1 | 4 | 4 | . | 7 | -17 | .
